# The supplement of paper PMC7866885, “A novel bicyclic 2,4-diaminopyrimidine inhibitor of Streptococcus suis dihydrofolate reductase” (PeerJ, 2021)
# ± gives the standard deviation.
# Test system: Streptococcus suis HE06
# Assay: percent growth relative to DMSO control; higher = less growth inhibition
# Settings: 10 µM; incubation time 18 h
# Procedure: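 CLSI broth microdilution: 5x10^4 CFU of Streptococcus suis (strain P1/7 or HE06) incubated with 10 µM Pathogen Box compound in cation-adjusted Mueller Hinton broth, 37 °C, 5% CO2, 18 h. Growth read as OD600 and expressed as percent of the DMSO-treated control (100%); mean ± SD of three independent experiments.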
row,SMILES,percent growth
1,CC1COC(Cn2cncn2)(c2ccc(Oc3ccc(Cl)cc3)cc2Cl)O1 (centres undefined),77 ± 5.4%
2,O=C1O[C@@H](CO)CN1c1cc(F)c(C2=CCN(Cc3ccccc3)CC2)c(F)c1,3.88 ± 0.8%
3,CCc1nn(C)c(C(=O)NCc2ccc(Oc3ccc(C)cc3)cc2)c1Cl,82.6 ± 11%
4,Cc1cc(C2=NOC(c3cc(Cl)c(F)c(Cl)c3)(C(F)(F)F)C2)ccc1C(=O)NCc1ccc2c(c1)C(C)(C)OB2O (centres undefined),60.3 ± 9.8%
5,Cc1nn(Cc2ccccc2)c(Cl)c1C(=O)NC1CCCCCC1,107 ± 13%
6,Cc1nn(C)c(C)c1NS(=O)(=O)c1c(Cl)cc(-c2ccnc(N3CCNCC3)c2)cc1Cl,94.8 ± 29%
7,CO/N=C(\C(=O)OC)c1ccccc1CO/N=C(\C)c1cccc(C(F)(F)F)c1,102 ± 17%
8,CC1(C)OB(O)c2ccc(C3=NOC(c4cc(Cl)c(F)c(Cl)c4)(C(F)(F)F)C3)cc21 (centres undefined),15.4 ± 15%
9,CO/C=C(/C(=O)OC)c1ccccc1Oc1cc(Oc2ccccc2C#N)ncn1,76.8 ± 3.1%
10,Cc1cccc(C(=O)Nc2ccnc(N(C)C3CCN(CC(C)C)CC3)c2)c1,95.9 ± 30%
11,O=C1O[C@@H](COc2ccon2)CN1c1cc(F)c(C2=CCN(Cc3ccccc3)CC2)c(F)c1,2.62 ± 3.7%
12,CO[C@@H]1CN(c2ccc(C#CC3(O)CN4CCC3CC4)c(Cc3ccccc3)n2)C[C@H]1O (some centres undefined),108 ± 2.9%
13,Nc1c2c(nc3sc4c(c13)CCCC4)CCCC2,76.3 ± 20%
14,CC(C)(C)C(O)C(Oc1ccc(-c2ccccc2)cc1)n1cncn1 (centres undefined),86.7 ± 8.5%
